Source: PubChem BioAssay (NCI)
The panel holds about 83,000 compounds, 20% with a hit somewhere; the sample as a whole holds those more often.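 Testing used 96-well plates and a 48-hour single-concentration exposure. Example: -40 means 40% of the starting cells died.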 Values without a mark were called inactive. Active and inactive are the calls of the source. How the source made its calls: active means growth percent below 10; inactive means the rest.

Columns and labels:
Test in all cases: NCI-60 one-dose screen, 48 h (100 = growth as untreated, 0 = no growth, -100 = all killed)
Conditions in all cases: 10 µM unless noted
SK-MEL-2 melanoma = test system: SK-MEL-2 melanoma
EKVX NSCLC = test system: EKVX NSCLC
SN12C renal = test system: SN12C renal
UO-31 renal = test system: UO-31 renal
TK-10 renal = test system: TK-10 renal
ACHN renal = test system: ACHN renal
CAKI-1 renal = test system: CAKI-1 renal
A498 renal = test system: A498 renal
CCRF-CEM leukemia = test system: CCRF-CEM leukemia
MOLT-4 leukemia = test system: MOLT-4 leukemia
SR leukemia = test system: SR leukemia
RPMI-8226 leukemia = test system: RPMI-8226 leukemia
OVCAR-8 ovarian = test system: OVCAR-8 ovarian
OVCAR-5 ovarian = test system: OVCAR-5 ovarian
OVCAR-4 ovarian = test system: OVCAR-4 ovarian
SK-OV-3 ovarian = test system: SK-OV-3 ovarian
IGROV1 ovarian = test system: IGROV1 ovarian
OVCAR-3 ovarian = test system: OVCAR-3 ovarian
HS 578T breast = test system: HS 578T breast
NCI/ADR-RES ovarian = test system: NCI/ADR-RES ovarian

SMILES	growth (SK-MEL-2 melanoma) [%]	growth (EKVX NSCLC) [%]	growth (SN12C renal)	growth (UO-31 renal)	growth (TK-10 renal)	growth (ACHN renal)	growth (CAKI-1 renal)	growth (A498 renal)	growth (CCRF-CEM leukemia)	growth (MOLT-4 leukemia)	growth (SR leukemia)	growth (RPMI-8226 leukemia)	growth (OVCAR-8 ovarian)	growth (OVCAR-5 ovarian)	growth (OVCAR-4 ovarian)	growth (SK-OV-3 ovarian)	growth (IGROV1 ovarian)	growth (OVCAR-3 ovarian)	growth (HS 578T breast) [%]	growth (NCI/ADR-RES ovarian)
CCOC(=O)CC1CSC(N/N=C/c2ccc(O)cc2)=N1 (stereo not given)	95.1	103	105%	89.7%	91.5%	105%	94.6%	108%	115%	107%	98.5%	104%	103%	100%	108%	88.8%	97.3%	110%	104	108%
N#CC1=C(N)Oc2c(ccc3cccnc23)C1c1ccccc1 (stereo not given)	43.2	51.8	49.5%	43.6%	73%	45.8%	39.9%	9.1% (active)	15.7%	39.2%	35.2%	11.6%	45.2%	56.3%	44.9%	58.3%	42.4%	-6.82% (active)	35.6	-11.2% (active)
O=C(/C=C/c1ccc(Cl)cc1)c1ccc(-n2cc(CN3CCN(c4cc5c(cc4F)c(=O)c(C(=O)O)cn5C4CC4)CC3)nn2)cc1	99.1	96.6	58.2%	65.1%	92.4%	89.9%	75.5%	60.5%	74.6%	81.7%	13.1%	11.5%	83.6%	100%	94.4%	84.6%	59%	90.5%	65.3	94.8%
C=C(C)[C@@H]1CC[C@]2(COCCCNCCCN)CC[C@]3(C)[C@H](CC[C@@H]4[C@@]5(C)CC[C@H](OCCCN)C(C)(C)[C@@H]5CC[C@]43C)[C@@H]12	92.6	47.6	-83.1% (active)	38.9%	-10.4% (active)	-72.4% (active)	51.9%	90.3%	-37.8% (active)	-15.6% (active)	-49.2% (active)	-51.7% (active)	-66.3% (active)	-49% (active)	-79.4% (active)	102%	-81.1% (active)	47.8%	87.4	-80.2% (active)
COc1ccc(NC(=O)c2ccc(Cl)cc2Cl)cc1	106	89.1	101%	96.5%	88.3%	117%	95.7%	72.6%	106%	107%	98.2%	101%	98.6%	101%	78.7%	106%	106%	106%	96.8	97.5%
COc1cc2cc(Oc3ccc(NC(=O)Nc4ccc(F)c(C(F)(F)F)c4)cc3)c(C)nc2cc1OCCN1CCCCC1	102	57.6	91.7%	75.3%	118%	84.1%	-85% (active)	84.7%	2.51% (active)	-14.5% (active)	-46.1% (active)	-25.8% (active)	-55.5% (active)	127%	0.714% (active)	115%	34.7%	-92.5% (active)	102	74.7%
Clc1nc(N2CCC[N+]3(CC2)CC[N+]2(CCCNCC2)CC3)nc(N2CCC[N+]3(CC2)CC[N+]2(CCCNCC2)CC3)n1 (stereo not given)	106	108	93.7%	97.9%	133%	115%	65.1%	114%	96.7%	92.3%	90.4%	99.8%	86%	113%	98.4%	76.2%	97.3%	92.2%	98.3	92.6%
Cc1ccc(OCCOCCOCCOCCOc2ccc(C)n(O)c2=S)c(=S)n1O	12.1	17.3	13.1%	-1.11% (active)	33.3%	12.7%	8.11% (active)	29.6%	1.1% (active)	6.72% (active)	6.36% (active)	13.4%	9.37% (active)	39.1%	24.4%	0.0112% (active)	30.9%	25%	44	1.43% (active)
CCCCCCCCNC(=O)[C@@H](N)CSCOC(C)=O	89.1	111	91.7%	94.9%	105%	100%	107%	63%	45.7%	90.4%	100%	87.9%	85.5%	103%	112%	95.3%	103%	97.4%	93.4	82.7%
O=C(O)/C=C\C(=O)Nc1ccc2c(c1)Cc1cc(F)ccc1-2	98	90.3	100%	81%	114%	94.2%	81.3%	109%	110%	109%	106%	97.6%	105%	107%	100%	94.2%	95.5%	106%	126	102%
O=C1C2C(c3cccs3)C=C(c3ccc(Cl)cc3)N2C(=S)N1c1ccccc1 (stereo not given)	102	109	95.8%	71.4%	116%	95.5%	91.3%	88.6%	98.3%	95.4%	97.6%	99.3%	97.8%	96.5%	98.1%	109%	93.2%	104%	92.2	103%
C#CCOC(=O)C(N)CSSCC(N)C(=O)O (stereo not given)	89.2	102	105%	83.5%	100%	91.7%	90.7%	116%	99.4%	102%	96.1%	103%	111%	84.4%	95.9%	109%	99.5%	112%	107	101%
COc1cc(NC(=O)c2cncnc2Nc2ccc3c(ccn3Cc3cccc(F)c3)c2)cc(OC)c1	66.7	85.3	67.4%	37.9%	76.8%	54%	34.8%	24.3%	26.4%	19.8%	19.7%	63.5%	65.8%	71.7%	95.1%	67%	50.8%	23%	51	42.1%
C=CCOC(=O)C1=C(C)N(CC)C(=O)N(CC)C1c1c(Cl)n(C)c2ccccc12 (stereo not given)	95.6	75.5	89%	64.6%	94.1%	56.9%	32.8%	82.5%	-9.42% (active)	89.3%	90.5%	59.7%	88%	89.1%	88.5%	103%	90.9%	90%	89.2	84.2%
